About 55 (4%) of roughly 1,300 compounds were called active.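 How the source made its calls: active means fitted EC50 between 10 nM and 100 µM, Hill slope size 0.5 to 2, real signal loss, low interference; inactive means the rest.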 Not all results are given here. Entries with a potency or affinity are not part of this list.

This test concerns the target Ras-related C3 botulinum toxin substrate 1, Mus musculus (UniProt P63001). Nature of the test: inhibitors of activated mutant Rac1 GTP binding, dose response, biochemical, multiplex, GST-Rac1 beads, Bodipy-FL-GTP, flow cytometry (AID 1339).
Turning to `COC(=O)c1cccc(NC(=O)c2nn(C)c(=O)c3ccccc23)c1`, the compound was classed as inactive.
As for `Cc1ccc(C)c(N(CC(N)=O)S(C)(=O)=O)c1`, the result was inactive.
The value for `Cc1nc2ccc(NC(=O)COc3ccccc3)cc2s1` was “inactive”.
`CCOC(=O)Cn1c(=O)c2c(nc(N3CCCCC3)n2C)n(C)c1=O`: the compound was called inactive.
In the case of `Cc1cccc(CNc2nc(C)ccc2C(=O)O)c1`, the compound was called inactive.
Consider `CCc1ccccc1NCc1sc(C(=O)O)cc1C`, for which the compound was called inactive.
For `O=C(O)c1ccc(CNCc2ccc(F)cc2)s1`, the call was inactive.
In the case of `Cc1cc(C(F)F)n2nc(C(=O)Nc3ccc(S(=O)(=O)N4CCCCCC4)cc3)nc2n1`, the result was inactive.
For the compound `CCC(=O)c1ccc(OCC(=O)O)c(OC)c1`, the call was inactive.
The result for `O=C(CNC(=O)c1ccco1)OCN1C(=O)c2ccccc2C1=O` reads “inactive”; that for `COc1ccc(CCNC(=O)C2CCCN2C(=O)NC2CCCCC2)cc1OC` (stereo not given), “inactive”; that for `CC(C)(C)NC(=O)CSc1nccn1Cc1ccccc1`, “inactive”.
On to `CCCCNC(=O)c1cc([N+](=O)[O-])[nH]n1`, for which the compound was classed as inactive.
In the case of `Nc1nc(CN2CCN(c3ccccc3F)CC2)nc(N2CCCc3ccccc32)n1`, the result was inactive.
Consider `COc1cccc(OCc2c(C)cccc2C)c1C(=O)O`, for which the compound was classed as inactive.
The value for `CCn1c2ccccc2c2nc3cc(C(=O)O)ccc3nc21` was “inactive”; that for `COc1cccc(NC(=O)NCCCN2CCN(c3ccc(F)cc3)CC2)c1` was “inactive”.
With `Cc1nn(-c2ccc(F)cc2)c(Cl)c1/C=C(\CCC(=O)O)c1nc2ccccc2s1`, the result was inactive.
The result for `Cn1c(=O)cc(N2CCOCC2)[nH]c1=O` reads “inactive”; that for `Cc1cc2nc3c(=O)n(C4CCCCC4)c(=O)[nH]c3nc2cc1N`, “inactive”; that for `CNC(=O)C(C)NS(=O)(=O)c1ccc(F)cc1` (stereo not given), “inactive”.
For `NC(=O)COC(=O)c1cccc2c1-c1ccccc1C2=O`, the compound was classed as inactive.
As for `O=C(O)c1cc([N+](=O)[O-])ccc1NCc1ccccc1Cl`, the compound was called inactive.
As to `COc1cc(-c2cc(=O)c3c(O)cc(O)cc3o2)ccc1O`, the compound was classed as inactive.
On to `O=C(Cc1ccc(Nc2nc(=S)[nH]c3ccccc23)cc1)NC1CCCCC1`, for which the call was inactive.
Regarding `Cc1cc(C(F)(F)F)c(C#N)c(SCC(=O)Nc2nc3ccccc3s2)n1`, the compound was called inactive.
For the compound `O=C(CSc1n[nH]c(=O)[nH]c1=O)N/N=C/c1ccccc1`, the outcome was inactive.
Regarding `O=C1CN=C(c2ccccc2)c2cc(Br)ccc2N1Cc1cc(=O)n2ccccc2n1`, the compound was classed as inactive.
The result for `CC(C)[C@H](NC(=O)c1ccccc1)C(=O)OCC(=O)NCCc1ccc(F)cc1` reads “inactive”; that for `O=C(NCc1cccs1)c1cccn2c(=O)c3sccc3nc12`, “inactive”.
Turning to `Cc1cc(C)cc(C(=O)N(NC(=O)Nc2ccc(Cl)cc2)C(C)(C)C)c1`, the outcome was inactive.
With `Cn1c(NC(=S)Nc2ccccc2)nc2ccccc21`, the result was inactive.
The value for `O=C(Nc1cccc(-c2ccc3nncn3n2)c1)c1ccco1` was “inactive”.
On to `CC(C)CCNC(=O)Cc1ccc(Nc2nc(=S)[nH]c3ccccc23)cc1`, for which the outcome was inactive.
As to `CCOc1c2ccc(C(=O)N[C@H](C)C3CCCCC3)cc2nn1CCOC`, the compound was classed as inactive.
The result for `CS(=O)(=O)N1N=C(c2ccccc2)CC1c1ccc2c(c1)OCO2` (stereo not given) reads “inactive”; that for `Cc1ccc(-c2cn3cccc(C)c3n2)cc1`, “inactive”.
Turning to `CN1CCN(c2ccccc2NC(=O)c2ccc(-c3cccc([N+](=O)[O-])c3)o2)CC1`, the compound was called inactive.
With `O=C(O)C1CCCN1C(=O)OCc1ccccc1` (stereo not given), the compound was classed as inactive.
With `COc1ccc([N+](=O)[O-])cc1NC(=S)NC(NC(=O)Cc1ccc(OC)c(OC)c1)C(Cl)(Cl)Cl` (stereo not given), the outcome was inactive.
Consider `Cc1ccc(-c2ccc(/C=C(\C#N)C(=O)Nc3cc(C)nn3-c3ccccc3)o2)cc1`, for which the call was inactive.
The value for `Cc1cccc2cc(CN(Cc3cccs3)C(c3nnnn3C3CCCC3)C(C)C)c(=O)[nH]c12` (stereo not given) was “inactive”; that for `CC(C)(C)c1ccc(OCCSc2nc3ccccc3n2CC(=O)O)cc1` was “inactive”; that for `Cc1cccc(OCCSc2nc3ccccc3n2CC(=O)O)c1C` was “inactive”.
Consider `COc1ccc(OC)c(/C=N/NC(=O)c2ccc(Cn3cc([N+](=O)[O-])cn3)o2)c1`, for which the outcome was inactive.
Regarding `O=C(Nc1nc(-c2ccc(S(=O)(=O)N3CCCC3)cc2)cs1)c1cccs1`, the result was inactive.
`Nc1cccc(S(=O)(=O)c2cccc(N)c2)c1`: the outcome was inactive.
As to `Cc1ccc(/C=C(\CCC(=O)O)c2nc3ccccc3s2)cc1[N+](=O)[O-]`, the compound was classed as inactive.
On to `Cc1c(NC(=O)CCN2C(=O)c3ccccc3C2=O)c(=O)n(-c2ccccc2)n1C`, for which the compound was classed as inactive.
As for `C=C(C)COc1ccc(-c2n[nH]c(C)c2-c2ccc(Br)cc2)c(O)c1`, the outcome was inactive.
For the compound `CCc1ccc(OCc2ccc(C(=O)O)o2)cc1`, the compound was classed as inactive.
The result for `COc1ccc(N/C=C/c2nc(SC)nnc2C)cc1` reads “inactive”; that for `CCC(OC(=O)c1cc2sccc2n1C)C(=O)NCc1ccco1` (stereo not given), “inactive”.
With `Br.COc1cc(NS(=O)(=O)c2ccc(Nc3nc(-c4ccccc4)cs3)cc2)nc(OC)n1`, the compound was called inactive.
The value for `COc1ccc(-c2nn3c(-c4ccccn4)nnc3s2)cc1OC` was “inactive”.
In the case of `COc1ccccc1-n1cc([C@@H]2C[C@H]3CN(c4ccccc4)C(=O)[C@]34CCCN24)cn1`, the compound was classed as inactive.
For `CC(=O)OC(C(=O)NC1CCCCC1)c1ccc(Cl)cc1` (stereo not given), the compound was classed as inactive.
Take `CC(C)C(=O)N1CCN(c2ccccc2NC(=O)c2cccc(Cl)c2)CC1`: the compound was called inactive.
For the compound `COc1ccc(-c2nnc(S/C(=C/c3ccc(Cl)cc3)C(=O)O)o2)cc1`, the result was inactive.
Regarding `Cc1nc2ncccn2c1-c1csc(Nc2ccccc2)n1`, the call was inactive.
As for `Cc1cccc(CNc2ncccc2C(=O)O)c1`, the compound was called inactive.
The result for `COC(=O)c1ccc(COc2ccccc2/C=N/Nc2cccc(C(=O)O)c2)cc1` reads “inactive”.
The result for `C=CCc1ccc(OCc2ccc(C(=O)O)o2)c(OC)c1` reads “inactive”; that for `Cc1ccc(-n2c(SCc3cc(=O)n4ccsc4n3)nnc2-c2cccnc2)c(C)c1`, “inactive”; that for `COc1cccc(OCc2ccccc2Br)c1C(=O)O`, “inactive”.
Consider `CCc1nnc(NC(=O)CSc2nnc(CNc3ccc(F)cc3)n2C2CCCCC2)s1`, for which the outcome was inactive.
`CN(C)CCN(C(=O)c1ccc(N2C(=O)CCC2=O)cc1)c1nc2cc3c(cc2s1)OCO3.Cl`: the result was inactive.
On to `Cc1cc(C)n2nc(C(=O)Nc3ccc(S(=O)(=O)N4CCCC4)cc3)nc2n1`, for which the call was inactive.
Consider `COc1ccc(/C=N/n2c(N)c(S(=O)(=O)c3cccs3)c3nc4ccccc4nc32)cc1OC`, for which the compound was classed as inactive.
For `O=C(Oc1cccc(O)c1)C1CCCCC1`, the compound was classed as inactive.
`COc1cc(NC(=O)c2cccs2)c(OC)cc1NC(=O)CCC(=O)Nc1cccc2ncccc12.Cl`: the compound was called inactive.
In the case of `CC1(C)Cc2c(sc(NC(=O)c3ccc(Br)o3)c2C#N)CO1`, the compound was classed as inactive.
The value for `C=CCNc1nc(=S)[nH]c2cc(OC)c(OC)cc12` was “inactive”; that for `O=C(COC(=O)/C=C/c1cccs1)Nc1ccc2ccccc2c1` was “inactive”.
The value for `Cc1nc(NC(=O)/C=C/c2ccc(Cl)cc2Cl)sc1C(=O)N(C)C` was “inactive”; that for `O=C(C1CCCO1)N1CCN(C(=S)Nc2ccccc2C(F)(F)F)CC1` (stereo not given) was “inactive”.
As to `COc1ccc(CC(=O)Nc2ccc(C(=O)Nc3nccs3)cc2)cc1OC`, the call was inactive.
The result for `CS(=O)(=O)c1ccc(C(=O)OCc2nnc(-c3ccccc3)o2)cc1[N+](=O)[O-]` reads “inactive”; that for `N#CC(c1ccc(Cl)nn1)c1ccc(Cl)cc1Cl` (stereo not given), “inactive”.
For `Cc1cc(C)c2sc(N(CCN(C)C)C(=O)c3cc(Cl)sc3Cl)nc2c1.Cl`, the compound was classed as inactive.

The values are drawn from the GenesisPotency data set.
